# Reference: PubChem BioAssay (NCATS)
# Records with an inconclusive call do not appear. Activity calls are given as the source filed them. Calls come from the whole dose curve; as a rule, active = well fitted curve in the direction sought with a large enough effect; inconclusive = small, poorly fitted or top-dose-only effect, or another doubt; inactive = no such curve, though single readings can be large; an effect the other way counts as inactive or inconclusive.
# Key:
# [1] = qHTS of pediatric cancer cell lines to identify multiple opportunities for drug repurposing: Confirmatory screen for BT-12 cells (AID 1347112); note: nearly all actives have a fitted effect of over 55% in size; note: potency is the fitted concentration of half-maximal effect
# In short: (§1)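 Viability after 48 h compound treatment at 37C, 500-1,000 cells/well, read as ATP luminescence with CellTiter-Glo. Primary screens used 11-point (MIPE, 0.78 nM-46 µM) or 8-point (NPC, 0.59 nM-46 µM) final concentrations; follow-up screens used 11-point dilutions.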
# [2] = qHTS of pediatric cancer cell lines to identify multiple opportunities for drug repurposing: Confirmatory screen for LAN-5 cells (AID 1347113); note: nearly all actives have a fitted effect of over 65% in size; note: potency is the fitted concentration of half-maximal effect
# In short: as §1
# [3] = qHTS of pediatric cancer cell lines to identify multiple opportunities for drug repurposing: Confirmatory screen for DAOY cells (AID 1347114); note: nearly all actives have a fitted effect of over 65% in size; note: potency is the fitted concentration of half-maximal effect
# In short: (§2)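 Viability measured as metabolically active cells via CellTiter-Glo luminescence following 48 hours of compound exposure, 11-point dilutions in confirmatory testing. 500-1,000 cells/well plated 5 hours before dosing; controls were DMSO and 2.3 µM bortezomib.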
# [4] = qHTS of pediatric cancer cell lines to identify multiple opportunities for drug repurposing: Confirmatory screen for BT-37 cells (AID 1347117); note: potency is the fitted concentration of half-maximal effect; nearly all actives have a fitted effect of over 55% in size
# In short: as §1
# [5] = qHTS of pediatric cancer cell lines to identify multiple opportunities for drug repurposing: Confirmatory screen for MG 63 (6-TG R) cells (AID 1347119); note: potency is the fitted concentration of half-maximal effect; nearly all actives have a fitted effect of over 55% in size
# In short: as §1
# [6] = qHTS of pediatric cancer cell lines to identify multiple opportunities for drug repurposing: Confirmatory screen for control Hh wild type fibroblast cells (AID 1347121); note: nearly all actives have a fitted effect of over 70% in size
# In short: as §1
# [7] = qHTS of pediatric cancer cell lines to identify multiple opportunities for drug repurposing: Confirmatory screen for RD cells (AID 1347124);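 note: cells exposed to compound for 48 h before viability readout; nearly all actives have a fitted effect of over 65% in size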; note: potency is the fitted concentration of half-maximal effect
# In short: as §1
# [8] = qHTS of pediatric cancer cell lines to identify multiple opportunities for drug repurposing: Confirmatory screen for Rh18 cells (AID 1347125); note: nearly all actives have a fitted effect of over 55% in size; note: potency is the fitted concentration of half-maximal effect
# In short: as §1
# [9] = qHTS of pediatric cancer cell lines to identify multiple opportunities for drug repurposing: Confirmatory screen for Rh30 cells (AID 1347126); note: nearly all actives have a fitted effect of over 55% in size; note: potency is the fitted concentration of half-maximal effect
# In short: as §1
# [10] = qHTS of pediatric cancer cell lines to identify multiple opportunities for drug repurposing: Confirmatory screen for Saos-2 cells (AID 1347127); note: nearly all actives have a fitted effect of over 60% in size; note: potency is the fitted concentration of half-maximal effect
# In short: as §1
# [11] = qHTS of pediatric cancer cell lines to identify multiple opportunities for drug repurposing: Confirmatory screen for OHS-50 cells (AID 1347128); note: potency is the fitted concentration of half-maximal effect
# In short: as §1
# [12] = system: Zika virus NS2B-NS3 protease (unlinked); experiment: Optimization of GU AMC qHTS for Zika virus inhibitors: Unlinked NS2B-NS3 protease assay (AID 1347151); note: nearly all actives have a fitted effect of over 80% in size; note: potency is the fitted concentration of half-maximal effect
# In short: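 Fluorescence gain (340/450 nm) over 15 min at room temperature, ~20% conversion, gave percent inhibition fitted to a 4-parameter Hill equation; enzyme was unlinked NS2B-NS3 (25 nM final), pH 8.0 Tris buffer.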
# [13] = qHTS of pediatric cancer cell lines to identify multiple opportunities for drug repurposing: Confirmatory screen for Rh41 cells (AID 1347123);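 note: potency is the fitted concentration of half-maximal effect; 48 h compound exposure; nearly all actives have a fitted effect of over 60% in size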
# In short: as §1
# [14] = molecular target: N-terminal Xaa-Pro-Lys N-methyltransferase 1 (Homo sapiens) (UniProt Q9BV86); experiment: qHTS Assay for Inhibitors of N-terminal methyltransferase 1 (NTMT1): LOPAC validation of the NTMT1 SAHH-coupled ThioGlo3 Assay (AID 1347143);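 note: SAH from peptide methylation measured as thiol fluorescence via SAHH coupling and ThioGlo3; nearly all actives have a fitted effect of over 70% in size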; note: potency is the fitted concentration of half-maximal effect
# Chain of N-terminal Xaa-Pro-Lys N-methyltransferase 1 (Homo sapiens) (Q9BV86 whole entry, looked up): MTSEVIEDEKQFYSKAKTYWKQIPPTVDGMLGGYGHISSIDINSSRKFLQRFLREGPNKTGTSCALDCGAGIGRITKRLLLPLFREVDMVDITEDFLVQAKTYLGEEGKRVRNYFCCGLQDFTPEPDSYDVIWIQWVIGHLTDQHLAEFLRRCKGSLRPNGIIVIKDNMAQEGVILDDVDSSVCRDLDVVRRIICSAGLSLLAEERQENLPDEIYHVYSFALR
# In short: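 Recombinant human NTMT1 (125nM) was pre-incubated 1 min at room temperature with compounds over a concentration range, then a mix of 100uM SAM, 10uM SAHH and 15uM ThioGlo3 (concentrations in added reagent) was added. ThioGlo3 fluorescence (ex 340/em 450nm) after 30 min was normalized to the initial reading.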
# Furin (Homo sapiens) = Furin (Homo sapiens) (UniProt P09958); experiment: Furin counterscreen qHTS for Zika virus inhibitors (AID 1347149); note: nearly all actives have a fitted effect of over 70% in size; note: potency is the fitted concentration of half-maximal effect
# Chain of Furin (Homo sapiens) (P09958 whole entry, looked up): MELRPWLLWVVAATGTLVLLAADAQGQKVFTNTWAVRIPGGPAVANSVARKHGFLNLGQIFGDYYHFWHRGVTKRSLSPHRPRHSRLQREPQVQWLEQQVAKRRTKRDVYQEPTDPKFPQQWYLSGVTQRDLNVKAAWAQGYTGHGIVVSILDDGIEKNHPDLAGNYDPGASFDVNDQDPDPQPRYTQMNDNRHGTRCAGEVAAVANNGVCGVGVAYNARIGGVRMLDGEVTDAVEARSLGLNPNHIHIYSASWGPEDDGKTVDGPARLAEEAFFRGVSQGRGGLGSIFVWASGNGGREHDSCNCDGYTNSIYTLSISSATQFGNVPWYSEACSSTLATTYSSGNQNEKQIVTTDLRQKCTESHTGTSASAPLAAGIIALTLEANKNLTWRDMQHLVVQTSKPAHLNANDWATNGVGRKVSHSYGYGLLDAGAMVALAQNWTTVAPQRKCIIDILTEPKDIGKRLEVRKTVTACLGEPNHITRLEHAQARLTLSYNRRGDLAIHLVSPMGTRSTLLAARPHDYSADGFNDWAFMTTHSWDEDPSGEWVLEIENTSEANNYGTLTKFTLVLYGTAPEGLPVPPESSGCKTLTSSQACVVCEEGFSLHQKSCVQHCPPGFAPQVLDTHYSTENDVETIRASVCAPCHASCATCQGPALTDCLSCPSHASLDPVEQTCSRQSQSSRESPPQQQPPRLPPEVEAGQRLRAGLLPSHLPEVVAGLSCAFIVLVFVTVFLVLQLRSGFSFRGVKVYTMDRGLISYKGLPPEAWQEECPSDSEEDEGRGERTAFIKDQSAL
# In short: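 Fluorogenic cleavage of BOC-RVRR-AMC (2 microM final, Km ~15 µM) was monitored (ex 340, em 450 nm) at 37C after 15 min RT preincubation of 5 nM furin with compounds in HEPES pH 7.0 buffer with CaCl2 and Triton X-100. Percent inhibition was fitted to a 4-parameter Hill curve.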
# [15] = system: Zika virus NS2B-NS3 protease (linked construct); experiment: Confirmatory screen NINDS AMC qHTS for Zika virus inhibitors (AID 1347152); note: nearly all actives have a fitted effect of over 70% in size; note: potency is the fitted concentration of half-maximal effect
# In short: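 IC50s from 4-parameter Hill fits of percent inhibition, based on AMC fluorescence gain (340/450 nm) over 15 min with 10 microM Bz-Nle-KRR-AMC. Enzyme: 1 nM linked NS2B-NS3 in Tris-HCl pH 8.0; 15-min compound preincubation.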
# [16] = system: Zika virus NS2B-NS3 protease (unlinked complex); experiment: Confirmatory screen GU AMC qHTS for Zika virus inhibitors (AID 1347153); note: nearly all actives have a fitted effect of over 70% in size
# In short: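 Unlinked NS2B-NS3 complex (25 nM) in 10 mM Tris-HCl pH 8.0, 0.01% Tween 20 preincubated 15 min with compound, then 10 microM Bz-Nle-KRR-AMC (Km 18.3 µM). Fluorescence change over 15 min, normalized, Hill-fitted.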
# [17] = qHTS of pediatric cancer cell lines to identify multiple opportunities for drug repurposing: Confirmatory screen for NB-EBc1 cells (AID 1347115);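 note: cells exposed to compound for 48 h before the viability read; nearly all actives have a fitted effect of over 45% in size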; note: potency is the fitted concentration of half-maximal effect
# In short: as §1
# [18] = qHTS of pediatric cancer cell lines to identify multiple opportunities for drug repurposing: Confirmatory screen for SJ-GBM2 cells (AID 1347116); note: potency is the fitted concentration of half-maximal effect; nearly all actives have a fitted effect of over 60% in size
# In short: as §2
# [19] = qHTS of pediatric cancer cell lines to identify multiple opportunities for drug repurposing: Confirmatory screen for SK-N-SH cells (AID 1347129);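 note: cells exposed to compound for 48 h before viability read; nearly all actives have a fitted effect of over 60% in size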; note: potency is the fitted concentration of half-maximal effect
# In short: as §1
structure (smiles),measurement,setting,value
COC(=O)Nc1nc2ccc(C(=O)c3cccs3)cc2[nH]1,Potency,[1],0.522 µM (active)
same,Potency,[2],0.522 µM (active)
same,Potency,[3],0.131 µM (active)
same,Potency,[4],0.329 µM (active)
same,Potency,[5],0.147 µM (active)
same,Potency,[6],inactive
same,Potency,[7],0.233 µM (active)
same,Potency,[8],inactive
same,Potency,[9],inactive
same,Potency,[10],0.131 µM (active)
same,Potency,[11],0.208 µM (active)
same,Potency,[12],inactive
CS(=O)(=O)Nc1ccc([N+](=O)[O-])cc1Oc1ccccc1,Potency,[1],inactive
same,Potency,[2],inactive
same,Potency,[5],16.5 µM (active)
same,Potency,[6],inactive
same,Potency,[13],18.5 µM (active)
same,Potency,[8],inactive
same,Potency,[9],inactive
same,Potency,[10],inactive
same,Potency,[11],inactive
same,Potency,[12],inactive
O=C1Cc2cc(CCN3CCN(c4nsc5ccccc45)CC3)c(Cl)cc2N1,Potency,[14],44.7 µM (active)
same,Potency,Furin (Homo sapiens),24.1 µM (active)
same,Potency,[12],26.7 µM (active)
same,Potency,[15],34.1 µM (active)
Cc1cnc(C(=O)NCCc2ccc(S(=O)(=O)NC(=O)NC3CCCCC3)cc2)cn1,Potency,[14],inactive
same,Potency,Furin (Homo sapiens),inactive
same,Potency,[12],inactive
same,Potency,[15],inactive
same,Potency,[16],inactive
CC[C@@]1(O)C(=O)OCc2c1cc1n(c2=O)Cc2cc3c(CN(C)C)c(O)ccc3nc2-1,Potency,[1],3.69 µM (active)
same,Potency,[2],0.185 µM (active)
same,Potency,[3],5.22 µM (active)
same,Potency,[17],0.0928 µM (active)
same,Potency,[18],1.31 µM (active)
same,Potency,[4],0.117 µM (active)
same,Potency,[5],0.329 µM (active)
same,Potency,[6],inactive
same,Potency,[13],3.69 µM (active)
same,Potency,[7],5.85 µM (active)
same,Potency,[8],5.22 µM (active)
same,Potency,[9],2.93 µM (active)
same,Potency,[10],0.208 µM (active)
same,Potency,[11],0.329 µM (active)
same,Potency,[19],6.62 µM (active)
same,Potency,[14],inactive
same,Potency,[12],inactive
CC(C)NCC(O)c1ccc(O)c(O)c1 (stereo unspecified),Potency,[1],4.14 µM (active)
same,Potency,[3],inactive
same,Potency,[17],inactive
same,Potency,[4],5.22 µM (active)
same,Potency,[6],inactive
same,Potency,[7],inactive
same,Potency,[19],inactive
same,Potency,[12],inactive
